Laboratory results published in PubChem BioAssay AID1159580 (chemical genetic matrix, 2015).
“And” between values parts separate entries of the source, which are not always exact repeats. Identical values can stand only once. The campaign covered roughly 5,500 compounds. About 2,000 (36%) were called active. Not shown: some 18% with an inconclusive outcome. Rule as the data show it: active = normalized growth mostly below about 0.91 (no sharp cut-off); inconclusive = no clear call, values can overlap the other calls; inactive = mostly above about 0.92. The list shows a part of the results.

Assay: chemical genetic growth profiling, strain panel (AID 1159580);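 also: tested at 20 µM; growth read once vehicle control cultures reached saturation at 30 °C; 1 = growth at the plate median or of vehicle wells; lower values mean less growth of the strain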
Conditions: S. cerevisiae deletion strains, growth OD

Measured: normalized growth

CCCCCC(C)N (stereo unspecified)
inactive: locus YAL013W, strain DEP1, hits give low values 1.01 | locus YAL021C, strain ccr4, hits give low values 1.02 | locus YAL026C, strain drs2, hits give low values 1.02 | locus YAL030W, strain snc1, hits give low values 1.02 | locus YBL061C, strain skt5, hits give low values 1.03 | locus YBR009C, strain hhf1, hits give low values 1.03 | locus YBR021W, strain FUR4, hits give low values 1.01 | locus YBR023C, strain chs3, hits give low values 1.05 | locus YBR171W, strain sec66, hits give low values 1.04 | locus YBR229C, strain ROT2, hits give low values 1.01 | locus YBR231C, strain swc5, hits give low values 1.04 | locus YBR279W, strain paf1, hits give low values 1.02 | locus YCL011C, strain gbp2, hits give low values 1.02 | locus YCL016C, strain dcc1, hits give low values 1.03 | locus YCL029C, strain bik1, hits give low values 0.994 | locus YCL061C, strain MRC1, hits give low values 1.02 | locus YCL069W, strain vba3, hits give low values 1.03 | locus YCR088W, strain abp1, hits give low values 1.02 | locus YDL005C, strain med2, hits give low values 1.04 | locus YDL035C, strain GPR1, hits give low values 1.02 | locus YDL040C, strain nat1, hits give low values 1.03 | locus YDL074C, strain BRE1, hits give low values 1.02 | locus YDL101C, strain DUN1, hits give low values 1 | locus YDL134C, strain PPH21, hits give low values 1.02 | locus YDL185W, strain tfp1, hits give low values 0.999 | locus YDL192W, strain arf1, hits give low values 0.997 | locus YDR001C, strain nth1, hits give low values 1.02 | locus YDR069C, strain doa4, hits give low values 1.01 | locus YDR101C, strain arx1, hits give low values 0.99 | locus YDR137W, strain rgp1, hits give low values 1.08 | locus YDR150W, strain NUM1, hits give low values 1.02 | locus YDR159W, strain sac3, hits give low values 1.02 | locus YDR162C, strain NBP2, hits give low values 1.01 | locus YDR195W, strain ref2 1.03 | locus YDR297W, strain sur2, hits give low values 1.02 | locus YDR318W, strain mcm21, hits give low values 0.994 | locus YDR334W, strain swr1, hits give low values 1.02 | locus YDR335W, strain msn5, hits give low values 1.03 | locus YDR388W, hits give low values 0.993 | locus YDR392W, strain spt3, hits give low values 0.996 | locus YDR502C, strain sam2, hits give low values 0.993 | locus YEL003W, strain gim4, hits give low values 1.02 | locus YEL037C, strain rad23, hits give low values 1.02 | locus YEL061C, strain CIN8 (second series), hits give low values 1.03 | locus YEL061C, strain CIN8, hits give low values 1.01 | locus YER015W, strain faa2, hits give low values 1.02 | locus YER016W, strain bim1, hits give low values 1.02 | locus YER110C, hits give low values 0.989 | locus YER111C, strain swi4, hits give low values 1.03 | locus YER155C, strain BEM2 (second series), hits give low values 1 | locus YER155C, strain BEM2, hits give low values 1.02 | locus YER167W, strain BCK2, hits give low values 1.01 | locus YFR010W, strain ubp6, hits give low values 1.02 | locus YGL078C, strain dbp3, hits give low values 0.995 | locus YGL086W, strain mad1, hits give low values 1.01 | locus YGL167C, strain pmr1, hits give low values 1.03 | locus YGL173C, strain kem1, hits give low values 1.03 | locus YGL227W, strain vid30, hits give low values 1.02 | locus YGL240W, strain doc1, hits give low values 1.02 | locus YGL248W, strain PDE1, hits give low values 1 | locus YGL253W, strain hxk2, hits give low values 1.03 | locus YGR078C, strain PAC10, hits give low values 0.908 | locus YGR135W, strain pre9, hits give low values 0.996 | locus YGR229C, strain SMI1, hits give low values 1.01 | locus YGR252W, strain gcn5, hits give low values 1.05 | locus YHR027C, strain rpn1, hits give low values 1.02 | locus YHR030C, strain SLT2, hits give low values 1.02 and 1.01 | locus YHR079C, strain IRE1 (second series), hits give low values 0.996 | locus YHR079C, strain IRE1, hits give low values 0.99 | locus YHR094C, strain hxt1, hits give low values 0.998 | locus YHR129C, strain ARP1, hits give low values 1.01 | locus YHR142W, strain chs7, hits give low values 1.04 | locus YHR200W, strain rpn10, hits give low values 0.996 | locus YIL066C, strain RNR3, hits give low values 1.02 | locus YIL073C, strain SPO22, hits give low values 0.987 | locus YIL125W, strain kgd1, hits give low values 1 | locus YIR030C, strain dcg1, hits give low values 0.996 | locus YJL092W, strain hpr5, hits give low values 1.02 | locus YJL095W, strain BCK1 (second series), hits give low values 1.02 | locus YJL095W, strain BCK1, hits give low values 0.999 and 1 | locus YJL115W, strain asf1, hits give low values 1.02 | locus YJL129C, strain trk1, hits give low values 1.05 | locus YJL134W, strain LCB3, hits give low values 1 | locus YJL154C, strain vps35, hits give low values 1.01 | locus YJL164C, strain tpk1, hits give low values 1.02 | locus YJL166W, strain qcr8, hits give low values 1.02 | locus YJL168C, strain set2, hits give low values 0.991 | locus YJL187C, strain SWE1 (second series), hits give low values 1.01 | locus YJL187C, strain SWE1, hits give low values 1.02 | locus YJR043C, strain POL32, hits give low values 0.998 | locus YJR066W, strain TOR1, hits give low values 0.942
